# D2 PAM-1: positive allosteric modulators of human D2 dopamine receptor | HEK293 T-REx D2, calcium flux, EC20 dopamine potentiation | potentiation, % at 10 µM | hit rate 0.34% among 340,000 | AID 485347;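 active = potentiation over 3 SD above the plate norm, cut at about 30% in these data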; note: 0% is about no effect
# Target sequence (P14416 whole entry, looked up): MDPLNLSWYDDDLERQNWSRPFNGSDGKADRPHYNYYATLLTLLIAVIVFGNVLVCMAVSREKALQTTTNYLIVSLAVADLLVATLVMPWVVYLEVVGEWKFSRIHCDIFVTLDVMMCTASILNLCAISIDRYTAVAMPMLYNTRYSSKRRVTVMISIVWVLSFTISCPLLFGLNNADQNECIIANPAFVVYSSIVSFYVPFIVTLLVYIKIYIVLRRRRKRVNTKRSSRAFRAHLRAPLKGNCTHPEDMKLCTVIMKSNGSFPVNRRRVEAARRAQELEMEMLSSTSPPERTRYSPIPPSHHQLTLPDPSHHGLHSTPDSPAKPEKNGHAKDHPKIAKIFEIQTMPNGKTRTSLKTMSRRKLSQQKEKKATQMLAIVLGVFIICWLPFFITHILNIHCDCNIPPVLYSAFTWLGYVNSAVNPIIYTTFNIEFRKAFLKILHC
#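 Using a no-wash calcium dye in inducible, force-coupled HEK293 Trex cells expressing D2, we tracked fluorescence each second for 180 s after compound, then for 180 s after EC20 dopamine to detect augmented signalling.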
# D2 antag: antagonists of human D2 dopamine receptor; P14416; HEK293 TREx D2 cells, calcium flux, dopamine EC80; inhibition, % at 10 µM; hit rate 2% among 340,000; AID 485344; in the data active = inhibition above about 30%; inactive = below that, where a call was filed; note: 0% is about no effect
#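 Read-out: kinetic calcium fluorescence (1 cycle/s) in inducible HEK293 T-REx D2 cells after an EC80 dopamine addition that followed 180 s compound preincubation. Loss of the dopamine response indicates antagonism.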
# D2 PAM-2: positive allosteric modulators of human D2 dopamine receptor; P14416; DiscoveRx D2 beta-arrestin cells, luminescence, 90 min; 100% = 57 uM dopamine signal; hit rate 0.23% among 360,000; potentiation, % (test concentration not listed); in the data active = potentiation above about 50%; inconclusive = mostly about 30% to 49%
#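 PathHunter D2 cells, attached overnight at 37 deg C, received compound in DMSO plus dopamine at EC20 (50 nM final) for 90 min at 37 deg C. Beta-arrestin recruitment was read as luminescence after 1 h with detection reagent at ambient temperature.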
# D2 ag-1: agonists of human D2 dopamine receptor (beta-arrestin); AID 624465; P14416; activation, % (test concentration not listed); hit rate 0.084% among 360,000; DiscoveRx PathHunter D2 beta-arrestin, luminescence, 90 min; 100% = 57 uM dopamine signal; in the data active = activation above about 40%; inconclusive = between about 15% and that limit
#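 DiscoveRx PathHunter D2 beta-arrestin cells (2,100/well) attached overnight, then compound-stimulated 90 min at 37 C in HBSS/10 mM HEPES/0.1% Tween-20 buffer; beta-galactosidase complementation read by luminescence after 1 h at ambient temperature. Dopamine 57 uM final (EC100) as control.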
# D2 ag-2: D2 dopamine receptor (human) agonism. hit rate 0.53% among 340,000. activation, % at 2 µM. HEK293 T-REx D2 cells, calcium flux agonist mode. P14416;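 active = activation over 3 SD above normal in the single-dose calcium agonist read, cut at about 30% in these data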; note: 0% is about no effect
#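 Tetracycline-induced HEK293 T-REx cells with force-coupled D2 receptor, plated overnight at 30 C, loaded with no-wash calcium dye. After a 10 s baseline, compound was pin-added and calcium flux read kinetically for 180 s; calcium rises flagged agonists.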
# The depositor's hits bear a star; u = inconclusive; x = no result given. Sampled rows, rich in hits. Any-hit rate of the full collection: about 2.4%.
SMILES,D2 PAM-1,D2 antag,D2 PAM-2,D2 ag-1,D2 ag-2
Clc1cccc(OCCn2cncn2)c1Cl,x,x,-5,0,x
CC1(C)CSC(=NCc2ccccc2)N1C(=O)c1cccc([N+](=O)[O-])c1,-24,54*,-1,-7,83*
O=C(Cn1c(=O)n(-c2ccc(Cl)cc2)c(=O)c2c3c(sc21)CCCCC3)Nc1cccc(Cl)c1,7,x,x,x,0
O=C(CN1CCN(c2ccc([N+](=O)[O-])cc2Cl)CC1)N1CCOCC1,-4,-9,1,-1,0
Cc1nn2c(C)c(C(=O)N3CCN(c4ccccc4)CC3)cnc2c1-c1ccccc1,-3,x,x,x,0
Cc1cccc(Cn2c(=O)n3nc(-c4ccccc4)nc3c3ccccc32)c1,-6,x,x,x,x
OC(CNCC1COc2ccccc2O1)COc1ccc(Cl)cc1 (stereo not given),-19,104*,-4,-2,33*
Cc1cccc(C)c1NC(=S)N/N=C/c1ccc(C(=O)O)cc1,-1,36*,1,-1,0
CCCN1C(=O)/C(=C/c2ccc(N3CCOCC3)cc2)NC1=S,x,1,-13,-5,24
CCc1cccc(NC(=O)c2cnc(SC)nc2-c2ccccc2)c1,5,x,x,x,-1
CCOc1ccccc1NC(=O)CSc1nc2ccccc2nc1Cc1ccc(C)cc1,-8,x,x,x,-1
CCC(C(=O)OCC(=O)C1(O)CCC2C3CCC4=CC(=O)CCC4(C)C3C(O)CC21C)C(C)C (stereo not given),x,x,56*,9,x
COc1ccc2c(c1)-c1nc(NC(=O)c3ccco3)sc1CC2,2,5,1,3,-1
CC(C)c1ccc(NC(=S)NC2CCN(Cc3ccccc3)CC2)cc1,-20,52*,-41,-2,1
O=c1[nH]c2ccccc2n1CCCN1CCN(C(c2ccccc2)c2ccccc2)CC1,-27,84*,x,x,0
C=CCn1c(-c2c(C)nc3cc(C)ccn23)n[nH]c1=S,-1,36*,-9,-4,1
Cc1ccc(C)c(Cn2ncc3ccccc32)c1,41*,-19,-4,-4,-1
CC(C)(C)OC(=O)N1CCC(c2c(C(=O)N3CCN(c4ccc(Cl)cc4)CC3)cnn2-c2ccc(F)cc2F)CC1,-11,x,x,x,0
Cc1oc2c(CN3CCCC3)c(O)ccc2c(=O)c1-c1ccccc1,10,2,-8,-3,0
O=C(CSc1nc2c([nH]c3ccccc32)c(=O)n1-c1ccc(Cl)cc1)N1CCOCC1,8,x,x,x,1
CCOC(=O)c1ccc(-n2c(CCC(=O)O)ccc2-c2ccccc2)cc1O,2,x,x,x,0
CC1CCN(C(=O)c2ccc(Br)c(S(=O)(=O)N3CCOCC3)c2)CC1,-3,-15,-4,-2,0
CC1=Nc2ccccc2/C1=C\c1sc(Nc2ccc(C)cc2)nc1O,-26,61*,-41,-1,0
O=[N+]([O-])c1ccc(C[n+]2ccc(Cc3ccccc3)cc2)cc1,-1,3,10,13,0
Cc1ccc2ccc3cc(C(=O)N4CCN(c5ccccc5)CC4)nc3c2[nH]1,7,x,x,x,0
SMILES,D2 PAM-1,D2 antag,D2 PAM-2,D2 ag-1,D2 ag-2
CCOC(=O)N1CCC(NC(=O)c2ccc3c(c2)N(Cc2ccccc2)C(=O)c2ccccc2S3(=O)=O)CC1,14,x,x,x,1
CCOc1ccc(CN2CCN(Cc3cccc4c3OCO4)CC2CCO)cc1 (stereo not given),-29,-28,-4,-5,1
Cc1ccc(S(=O)(=O)N2CCN=C2SCc2ccc(Cl)c(Cl)c2)cc1,-4,30*,4,-2,1
CC(C)OC(=O)c1cccnc1N1CCN(c2ccc(F)cc2)CC1,2,33*,-10,-3,-2
CCn1cc(C(=O)OCc2ccccc2)c(=O)c2ccc(C)nc21,-4,-5,-23,-3,0
COc1ccc(C(=O)NCCc2sc(-c3cccc(F)c3)nc2C)cc1,17,x,x,x,x
COc1ccccc1Cn1ccn(Cc2c(F)cccc2Cl)c(=O)c1=O,-2,x,x,x,1
Oc1ccc(N=Cc2ccc(O)c(O)c2)cc1,13,-19,83*,u,0
O=C1NC(=Nc2ccccc2)SC1Cc1ccccc1 (stereo not given),41*,0,-3,-2,-1
COc1ccc(N2CCN(C(=O)CCNS(=O)(=O)c3ccc(Br)s3)CC2)cc1,86*,3,-6,-1,1
Cc1cccc(OCCn2c(SCC(=O)O)nc3ccccc32)c1,16,x,x,x,0
Cc1c(C)c2ccc(OC(C)C(=O)N3C[C@H]4C[C@@H](C3)c3cccc(=O)n3C4)c(C)c2oc1=O (stereo not given in full),-5,15,-20,-7,0
COc1ccc(/C=N/NC(=O)COc2cccc3ccccc23)c(C(=O)O)c1OC,40*,-21,2,0,0
CN1CCN(CCCN2c3ccccc3Sc3ccc(S(=O)(=O)N(C)C)cc32)CC1,-23,82*,-37,-6,1
COc1ccc(C(=O)NCc2cn3ccsc3n2)cc1OC,33*,-5,-2,-3,1
COc1ccc(C(=S)N2CCCC2)cc1,43*,-27,-7,0,0
CCOC(=O)c1cc(S(=O)(=O)N2CCN(c3cc(C)ccc3C)CC2)[nH]n1,-12,x,x,x,0
COc1ccc(CCN2CC(C(=O)NCCc3cccnc3)CCC2=O)cc1 (stereo not given),-6,32*,-3,-3,-1
O=C(OCC(=O)N1CCCCC1)c1c[nH]c2ccccc12,68*,-15,9,-1,1
CCOC(=O)C1(CCOc2ccccc2)CCN(Cc2ccc(C)o2)CC1,-17,42*,-19,-1,-1
COc1ccccc1N1CCN(Cc2ccc(-c3ccccc3[N+](=O)[O-])o2)CC1,-25,86*,-77,-1,-1
CCOc1cccc(CN2CCCC(N3CCc4ccccc4C3)C2)c1O (stereo not given),12,-19,-24,-6,-1
Cc1ccccc1OCCOCCN1CCCCCC1,-27,x,-20,0,x
Cc1oc2ncn(C)c(=O)c2c1C(=O)NCCCN(Cc1ccccc1)C(C)C,3,x,x,x,-1
Cc1ccc(N(Cc2ccccc2)C(=O)c2ccc(F)c(S(=O)(=O)N3CCOCC3)c2)cc1,-4,59*,-12,-7,0
CC(=O)c1cccc(NC(=O)C2=CC(c3ccc4c(c3)OCO4)=NS(=O)(=O)N2C)c1,-22,48*,-19,-2,0
O=C(NC1CCSC1=O)c1cccc(C(=O)NC2CCSC2=O)c1 (stereo not given),-4,42*,-23,-2,1
Nn1c(SCC(=O)Nc2ccccc2F)nnc1C1CCCCC1,37*,-9,-10,2,0
CS(=O)(=O)N(CCc1ccccc1)CC(=O)N1CCN(Cc2ccc3c(c2)OCO3)CC1,8,44*,-10,-3,-2

# Screens (PubChem BioAssay)
